Screening data: PubChem BioAssay, National Center for Advancing Translational Sciences (NCATS)
HepG2 tox: qHTS for Inhibitors of TGF-b: Cytotox Counterscreen; HepG2 CAGA-GFP viability, ATP luminescence, 18 h; Potency, µM (top dose mostly 46.1 µM), inactives show top-dose activity change, negative = cytotoxicity, hits mostly cytotoxic; actives 0.76% (n = 410,000); AID 588856, 2011; also: potency is read from the fitted curve at half-maximal effect
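HepG2 CAGA-GFP cells (1000/well, DMEM with 1% FBS) received compound, then TGF-beta at 500 pg/mL final, and were incubated 18 hours at 37 degrees C. Viability was read by CellTiter-Glo luminescence. Media-only wells were set as complete cell-killing and DMSO as no toxicity.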
uPA surface inh: qHTS for Inhibitors of Cell Surface uPA Generation. Potency, µM (doses to about 38.3 µM), for the others: at the highest dose activity change, negative = inhibition, most hits filed as inhibitors. cell surface uPA generation assay, qHTS. AID 540303, 2011. actives 0.31% (n = 330,000); active = well fitted inhibition curve with a large enough effect; inconclusive = small, poorly fitted or top-dose-only effect; inactive = no such curve, though single readings can be large or run the other way; tested in mouse RAW 264.7 cells; also: potency is read from the fitted curve at half-maximal effect; % is scaled to controls: 0 for no effect and ±100 for the full control effect; nearly all actives have a fitted effect of over 55% in size
Giardia killer: Small Molecules that selectively kill Giardia lamblia: qHTS; Giardia lamblia trophozoite viability; activity change, % at 7.66 µM, hits read low; actives 0.15% (n = 340,000); AID 540267, 2011; in the data active = activity change below about -80%; inconclusive = between about -30% and that limit;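 also: parasites exposed to compound for two days anaerobically before the ATP read; % is scaled to controls: 0 for no effect and ±100 for the full control effect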
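Killing of trophozoites was scored by loss of ATP luminescence after a 48 hrs anaerobic exposure to compounds at 37 deg C, using 100 cells per well.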
S2 tox: Viability Counterscreen for Primary qHTS for Inhibitors of ATXN expression. Potency, µM (top dose mostly 56.7 µM), most hits filed as cytotoxic. actives 0.49% (n = 400,000). AID 651635, 2014. S2 cells (HEK-293 line with an ATXN2-luciferase reporter) viability, CellTiter-Fluor protease fluorescence, 24 h; also: potency is read from the fitted curve at half-maximal effect; nearly all actives have a fitted effect of over 40% in size
ATXN2 expr inh: Primary qHTS for Inhibitors of ATXN expression; HEK-293 ATXN2-luciferase reporter, luminescence, 24 h; AID 1745845, 2022; actives 0.72% (n = 360,000); Potency, µM (doses to about 57 µM), without a hit: at the top dose activity change, negative = inhibition, most hits filed as inhibitors; also: potency is read from the fitted curve at half-maximal effect; % is scaled to controls: 0 for no effect and ±100 for the full control effect; nearly all actives have a fitted effect of over 55% in size
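ATXN2-luciferase reporter cells (luciferase flanked by upstream and downstream ATXN2 gene portions) were treated 24 h at 37 °C with compounds at up to 57 uM. SteadyGlo luminescence gave expression; GF-AFC fluorescence gave viability.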
TGFb SMAD3 inh: qHTS for Inhibitors of TGF-b. actives 1.2% (n = 410,000). HepG2 CAGA-GFP TGF-b/SMAD3 reporter, GFP fluorescence, 18 h; TGF-beta stimulated, 500 pg/mL final. Potency, µM (highest dose often 46.1 µM), for inactives: at the top dose activity, negative = inhibition, actives largely listed as inhibitors; also: potency is read from the fitted curve at half-maximal effect; % is scaled to controls: 0 for no effect and ±100 for the full control effect; nearly all actives have a fitted effect of over 65% in size
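HEPG2 CAGA-GFP, 1000 cells/well; 2 h settle, 37 C; cpd via pin tool; TGF-b 500 pg/mL final; 18 h, 37 C; GFP imaging ex488/em500-530; %Activity normalised to -TGF-b and +DMSO controls; CRC fit, curve class.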
* marks the source's active call; other numbers are inactive results; i = inactive; ? = inconclusive; / = no result given; ! = repeats disagree; [ ] = remark or other dose. This is a sample that favours compounds with a hit; in the whole collection about 2.6% have one here. Unless noted, calls follow the shape of the dose curve; as a rule, active = well fitted curve in the direction sought with a large enough effect; inconclusive = small, poorly fitted or top-dose-only effect, or another doubt; inactive = no such curve, though single readings can be large; an effect the other way counts as inactive or inconclusive.

SMILES | HepG2 tox | uPA surface inh | Giardia killer | S2 tox | ATXN2 expr inh | TGFb SMAD3 inh
O=C(c1ccc2c(Cl)c3c(nc2c1)CCCC3)N1CCC(N2CCCCC2)CC1 | -47% | 10µM* | -1 | ? | -30% | ?
CCOP(=O)(OCC)C(C)NC(=O)N(CCCl)N=O (stereo not given) | / | / | / | / | 13% | /
CN(C)CCn1cnc2ccccc21 | 8% | 3% | -4 | i | 3% | 6%
Nc1cccc(-c2nc3ccc(C(=O)c4ccccc4)cc3[nH]2)c1 | -31% | 2µM* | -29 | ? | / | ?
CC(=O)OC(C)(C)/C=C/C(=O)C(C)(O)C1[C@H](O)C[C@@]2(C)C3CC=C4C(CC[C@@H](O)C4(C)C)[C@]3(CO)C(=O)C[C@]12C (stereo not given in full) | -17% | -19% | -6 | ? | ? | ?
CC(C)(C)NC[C@H](O)c1ccc(O)cc1Cl | / | / | / | ? | 14% | /
COc1cccc(OC)c1C1=NCC(=O)Nc2c1oc1ccc(Br)cc21 | -20% | ? | 9 | ? | 0% | 16µM*
CC(C)Oc1ccc(C(=O)Nc2ccc(Cl)c(S(=O)(=O)Nc3ccc(Cl)cc3)c2)cc1 | -8% | ? | -7 | ? | ? | ?
CC1CCN(C(=O)Cn2c3ccccc3c3nc4n(c(=O)c32)CCCS4)CC1 | 9% | -1% | 12 | ? | -19% | 0%
CCCC12CN3CCN(CC(C3)/C1=N\NC(=O)c1ccncc1)C2 | 6% | -2% | 4 | i | -13% | -19%
CCOC(=O)C1(c2ccccc2)CCN(CCc2ccc(N)cc2)CC1 | / | / | / | i | -4% | /
C=CCN1CC[C@]23CCCC[C@H]2[C@H]1Cc1ccc(O)cc13 | / | / | / | i | -2% | /
CC(=O)[C@@]1(O)CC[C@H]2[C@@H]3CCC4=CC(=O)CC[C@]4(C)C3(F)[C@@H](O)C[C@@]21C (stereo not given in full) | / | / | / | i | / | /
CC(C)C[C@@H](C(=O)NC1CCN(Cc2ccccc2)CC1)N1C(=O)N2CCc3c([nH]c4ccccc34)[C@@]2(C)C1=O | 13µM* | ? | -27 | 25µM* | ? | ?
O=C1CN=C(c2cccs2)c2c(sc3c2CCCC3)N1 | -21% | / | 1 | i | ? | -19%
O=Nc1c(O)c2ccccc2c2ccccc12 | 2.8µM* | 5.6µM* | -20 | 16µM* | 7.9µM* | 2.2µM*
CCO/N=C(\CC)C1=C(O)CC(c2c(C)cc(C)cc2C)CC1=O (stereo not given) | / | / | / | ? | 36%[116 µM] | /
CC(O)C1C=CC=CC(=O)OC2CC3OC4C5OC5(C)CCC4(COC(=O)C4OC4(C)C(O)CO1)C2(C)C31CO1 (stereo not given) | 7% | -9% | -13 | 0.0067µM* | ? | 0.25µM*
CCCCCSc1cc(OC)c(CCNC)cc1OC | 10µM* | 13% | 0 | i | -12% | ?
CCC(C)C1NC(=O)C(NC(=O)C(CC(C)C)N(C)C(=O)C2CCCN2C(=O)C(C)O)C(C)OC(=O)C(Cc2ccc(OC)cc2)N(C)C(=O)C2CCCN2C(=O)C(CC(C)C)NC(=O)[C@H](C)C(=O)[C@H](C(C)C)OC(=O)CC1O (stereo not given in full) | -2% | -10% | -1 | 0.013µM* | ? | -104%
C[C@@H](NC(=O)c1nc[nH]c1C(=O)NCc1ccc(CNC(=O)OC(C)(C)C)cc1)c1ccccc1 | -7% | -10% | -20 | i | -7% | ?
O=C(NC1(Cc2ccccc2)CCN(Cc2ccc(-c3ccccc3)cc2)C1=O)c1ccccc1 (stereo not given) | -25% | ? | 6 | 32µM* | ? | ?
Clc1ccc(C[n+]2c(-c3ccccc3)cc(-c3ccccc3)cc2-c2ccccc2)cc1 | -82% | ? | 11 | 10µM* | ? | ?
CC(=O)OC(C)(C)/C=C/C(=O)[C@](C)(O)[C@H]1[C@H](O)C[C@@]2(C)[C@@H]3CC=C4[C@H](C[C@H](O)C(=O)C4(C)C)[C@]3(C)C(=O)C[C@]12C | -82% | -2% | 6 | / | 14µM* | 2.8µM*
O=C(c1ccc(F)cc1)N1CCC(N2CCCCCC2)CC1 | 2% | -3% | 18 | i | 0% | ?
SMILES | HepG2 tox | uPA surface inh | Giardia killer | S2 tox | ATXN2 expr inh | TGFb SMAD3 inh
c1ccc2c(CN3CCN(C4CCCCC4)CC3)c[nH]c2c1 | -39% | -8% | 2 | i | 1% | -3%
O=c1oc2ccccc2c(O)c1Cc1c(O)c2ccccc2oc1=O | / | / | / | i | -7% | /
Cc1ccc(NC(=O)C2CCN(C(=O)c3cnn(-c4ccccc4)c3-n3cccc3)CC2)cc1Cl | -27% | / | / | ? | ? | 14µM*
CC[C@H](C)[C@@H]1NC(=O)[C@H]([C@@H](C)CC)NC(=O)[C@@H](CC(C)C)NC(=O)[C@H](Cc2ccccc2)NC(=O)[C@H](Cc2ccccc2)NC(=O)[C@@H]2CCCN2C(=O)[C@@H]2CCCN2C(=O)[C@H](C(C)C)NC(=O)[C@H](CC(C)C)NC1=O | -3% | ? | 8 | 28µM* | ? | -8%
COc1ccc2[nH]cc(CCN=C(NC(=O)c3ccccc3OC)Nc3nc(C)cc(C)n3)c2c1 | -23% | / | / | i | -35% | ?
CC1=C(O)C(=O)C=C2C1=CC=C1[C@@]2(C)CC[C@@]2(C)[C@@H]3C[C@](C)(C(=O)O)CC[C@]3(C)CC[C@]12C | / | / | / | / | 2.4µM* | /
NC(=O)[C@H]1CC2(CC(c3cccc(NC(=O)COc4ccc(Cl)cc4)c3)=NO2)CN1C(=O)Cc1ccc([N+](=O)[O-])cc1 (stereo not given in full) | -12% | ? | 20 | i | ? | ?
COC1C(C)OC(OC2CC(C)(O)Cc3cc4c(c(O)c32)C(=O)c2c(O)cc3c(c2C4=O)OC2OC3(C)C(O)C(N(C)C)C2O)C(OC)C1(C)OC (stereo not given) | 30% | -14% | -16 | ? | ? | 2µM*
Cc1ccc(Cl)cc1NC(=O)Cn1c(=O)oc2cc(S(=O)(=O)N3CCCC3)ccc21 | -38% | / | / | / | / | /
O=C(Nc1ncc([N+](=O)[O-])s1)c1cccs1 | 13µM*! | ? | -87* | ? | 6% | ?
Cc1cc(C=C(C#N)C#N)ccc1N1CCCC1 | -2% | -3% | -4 | i | -7%[11.3 µM] | -8%
Cc1nn(Cc2ccc(Cl)c(Cl)c2)c(C)c1NC(=O)c1cc(CC(C)C)on1 | 1% | ? | 6 | ? | ? | ?
Fc1ccc(C[n+]2c(-c3ccccc3)cc(-c3ccccc3)cc2-c2ccccc2)cc1 | -5% | 8.9µM* | -2 | ? | ? | ?
